# ± gives the standard deviation of the averaged measurements.
# Test system: lanierone-responsive B-neuron OSN class (ItypOR36)
# Assay: net action potential response of lanierone B-neuron (blank-subtracted) (spikes/s (Hz)); higher = stronger excitation
# Conditions: 10 µg on filter paper, neuron: B neuron (small spike amplitude)
# Procedure: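 Single sensillum recordings from antennal olfactory sensilla of live adult Ips typographus. Each compound was 10 µg in paraffin oil, delivered as a 0.5 s puff. Net response = spikes in the first 0.5 s of response minus the 0.5 s pre-stimulus count, doubled to give Hz, with blank response subtracted. Values are for the small-spike lanierone-responsive B-neuron (putatively expressing ItypOR36), recorded in sensilla co-housing the A-neuron class; N = 1-4, averaged.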
# [1] = co-localized A-neuron class: (4S)-cis-verbenol
# [2] = co-localized A-neuron class: (5S,7S)-trans-conophthorin
# [3] = co-localized A-neuron class: (+)-isopinocamphone
# [4] = co-localized A-neuron class: (+)-trans-4-thujanol
# [5] = co-localized A-neuron class: ipsdienol
# [6] = co-localized A-neuron class: myrcene
# [7] = co-localized A-neuron class: p-cymene
Structure (SMILES),net action potential response [1],net action potential response [2],net action potential response [3],net action potential response [4],net action potential response [5],net action potential response [6],net action potential response [7]
C=CCc1ccc(OC)c(OC)c1 [Eugenol methyl ether],0 ± 8.7,-3 ± 5,4.67 ± 9,-2 ± 1.6,-1.33 ± 5,0,-3.33 ± 9.4
Cc1ccc(C(C)C)cc1 [p-Cymene],-3.33 ± 3.1,0.5 ± 2.5,-2 ± 3.5,-1.5 ± 4.4,-1.33 ± 5,4,-3.33 ± 5.8
CC[C@H]1O[C@]2(C)CCC[C@H]1O2 (racemic) [(±)-exo-Brevicomin],0 ± 2,-4 ± 2,-2,-1 ± 1.1,4 ± 12,2,-3.33 ± 2.3
C=C1[C@@H]2CC[C@@H](C2)C1(C)C (racemic) [(±)-Camphene],-3.33 ± 8.3,0 ± 2,-3.33 ± 1.1,0 ± 3.6,3.33 ± 2.3,-4,0
CC(=O)c1ccccc1 [Acetophenone],0 ± 5.3,-3.33 ± 4.2,-0.667 ± 2.3,1.5 ± 1,-4.67 ± 3.1,4,1.33 ± 10
"c1ccc2c(c1)CCO2 [2,3-Dihydrobenzofuran]",3.33 ± 9.2,-0.667 ± 4.2,0.667 ± 11,2.5 ± 3.4,-3.33 ± 3.1,-2,6 ± 8.7
